Results as given in PubChem BioAssay (NCI).
The panel holds about 79,000 compounds, 15% with a hit somewhere; the sample as a whole holds those more often. Calls of active or inactive are those of the source. Cut-off read from the data, not from the text of the source: active = growth inhibition above about 70%; inactive = the rest.

Tests used:
[1] = NCI Yeast Anticancer Drug Screen. Data for the wt2 strain (AID 169);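 note: 0% = growth of vehicle-treated yeast cultures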; details: S. cerevisiae wt2 strain growth inhibition, stronger effect = higher value
In short: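 Steps: yeast strain treated with compound; growth recorded; inhibition calculated relative to cultures given vehicle alone.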

[2] = NCI Yeast Anticancer Drug Screen. Data for the mlh1 strain (AID 171);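 note: 0% = growth of vehicle-treated control cultures of the same strain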; details: S. cerevisiae mlh1 strain growth inhibition, stronger effect = higher value
In short: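 Yeast screen: mutant strain plus compound, growth scored against vehicle control wells.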

[3] = NCI Yeast Anticancer Drug Screen. Data for the sgs1 strain (AID 173);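 note: 0% = growth of vehicle-only control cultures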; details: S. cerevisiae sgs1 mutant, stronger effect = higher value
In short: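 Inhibition of yeast growth served as the measure. The mutant strain was treated with each compound, and growth was normalised to cultures receiving vehicle alone.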

[4] = NCI Yeast Anticancer Drug Screen. Data for the mlh1 rad18 strain (AID 175); details: S. cerevisiae mlh1 rad18 strain growth inhibition, stronger effect = higher value
In short: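 Compound-treated yeast growth, normalised to vehicle controls. Strain bears defined DNA repair mutations.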

[5] = NCI Yeast Anticancer Drug Screen. Data for the rad18 strain (AID 177); details: S. cerevisiae rad18 mutant growth inhibition, stronger effect = higher value
In short: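 Inhibition values reflect reduced yeast growth compared with vehicle-treated controls, using a strain engineered with a DNA damage repair defect.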

[6] = NCI Yeast Anticancer Drug Screen. Data for the rad52 strain (AID 147);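 note: 0% = growth of vehicle-treated control cultures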; details: S. cerevisiae rad52 mutant growth inhibition, stronger effect = higher value
In short: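 Genetically altered yeast (DNA damage repair defect) treated with compound; inhibition calculated relative to vehicle.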

[7] = NCI Yeast Anticancer Drug Screen. Data for the wt1 strain (AID 149);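 note: 0% = growth of vehicle-treated wt1 cultures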; details: S. cerevisiae wt1 strain (SPY 50644) growth inhibition, stronger effect = higher value
In short: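 Measured: growth of wt1 yeast under compound versus vehicle treatment, reported as inhibition.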

[8] = NCI Yeast Anticancer Drug Screen. Data for the rad50EPP+ strain (AID 151);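 note: 0% = growth of vehicle-treated control cultures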; details: S. cerevisiae rad50 mutant strain, stronger effect = higher value
In short: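 Strain rad50EPP+; compound exposure; % growth inhibition vs vehicle.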

[9] = NCI Yeast Anticancer Drug Screen. Data for the mgt1 strain (AID 153); details: S. cerevisiae mgt1 mutant growth inhibition, stronger effect = higher value
In short: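 Read-out: yeast growth inhibition vs vehicle control. Strain mgt1, drawn from a panel altered in DNA damage repair or cell cycle control.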

[10] = NCI Yeast Anticancer Drug Screen. Data for the rad50 strain (AID 155);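 note: 0% = growth of vehicle-only cultures of the same strain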; details: S. cerevisiae rad50 strain growth inhibition, stronger effect = higher value
In short: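 Growth of the mutant yeast was measured after compound exposure and referenced to vehicle-treated cultures.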

[11] = NCI Yeast Anticancer Drug Screen. Data for the mec2-1 strain (AID 157); details: S. cerevisiae mec2-1 strain, stronger effect = higher value
In short: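 Cells of the genetically defined mec2-1 yeast strain are incubated with test compound. Inhibition of growth is calculated against vehicle-treated controls.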

[12] = NCI Yeast Anticancer Drug Screen. Data for the rad14 strain (AID 159);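 note: 0% = growth of vehicle-treated control cultures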; details: S. cerevisiae rad14 strain growth inhibition, stronger effect = higher value
In short: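 Here, inhibition of yeast growth was measured after compound exposure, using a strain with a genetic defect in DNA damage repair and vehicle-treated cultures as the reference.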

[13] = NCI Yeast Anticancer Drug Screen. Data for the sgs1 mgt1 strain (AID 161);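 note: 0% = growth of cultures given vehicle only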; details: S. cerevisiae sgs1 mgt1 strain, stronger effect = higher value
In short: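 Read-out: growth inhibition vs vehicle controls. Cells: mutant yeast strain deficient in DNA damage repair.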

[14] = NCI Yeast Anticancer Drug Screen. Data for the CLN2oe strain (AID 163);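 note: 0% = growth of vehicle-only control cultures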; details: S. cerevisiae CLN2oe strain, stronger effect = higher value
In short: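 Strain altered in cell-cycle control, incubated with compound; growth compared to solvent-treated controls.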

[15] = NCI Yeast Anticancer Drug Screen. Data for the cln2 rad14 strain (AID 165);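 note: 0% = growth equal to vehicle treated cultures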; details: S. cerevisiae cln2 rad14 strain, stronger effect = higher value
In short: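 The screen exposed genetically defined yeast (cln2 rad14) to test compounds and scored growth inhibition relative to vehicle-treated controls.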

[16] = NCI Yeast Anticancer Drug Screen. Data for the bub3 strain (AID 167); details: S. cerevisiae bub3 mutant strain, stronger effect = higher value
In short: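 Whole-cell yeast assay. The mutant strain was incubated with compounds, and growth inhibition was determined by comparison with vehicle-treated cells.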

[17] = at 5.0 µM (retest, dose inferred, filed as 0.5)
[18] = at 50.0 µM (retest, dose inferred, filed as 5.0)

Measured: growth inhibition

CCN(CC)CCN(C)CCc1ccc(Br)cc1
inactive: [1]; at 1.2 µM 6% | [1]; at 3.7 µM 11% | [1]; at 11.0 µM 33% | [1]; at 33.0 µM 68% | [2]; at 1.2 µM 7% | [2]; at 3.7 µM 13% | [2]; at 11.0 µM 31% | [2]; at 33.0 µM 60% | [3]; at 1.2 µM 10% | [3]; at 3.7 µM 23% | [3]; at 11.0 µM 49% | [4]; [17] -29% | [4]; [18] 25% | [4]; at 50.0 µM 68.3% | [5]; at 1.2 µM 11% | [5]; at 3.7 µM 32% | [5]; at 11.0 µM 54% | [5]; at 33.0 µM 66%
active: [1]; at 100.0 µM 94% | [2]; at 100.0 µM 94% | [3]; at 33.0 µM 85% | [3]; at 100.0 µM 94% | [5]; at 100.0 µM 91%

O=C(O)c1cc2ccc(Cl)cc2c(O)c1C1=CCCCC1
active: [6]; at 100.0 µM 78% | [7]; at 100.0 µM 73% | [9]; at 100.0 µM 84% | [10]; at 50.0 µM 74.3% | [10]; at 100.0 µM 76% | [12]; at 100.0 µM 75% | [13]; [18] 76% | [13]; at 50.0 µM 79.8% | [14]; at 100.0 µM 71% | [16]; at 100.0 µM 78% | [1]; at 100.0 µM 87% | [2]; at 100.0 µM 87% | [3]; at 100.0 µM 88% | [4]; [18] 74% | [5]; at 100.0 µM 81%
inactive: [6]; at 1.2 µM 6% | [6]; at 3.7 µM 8% | [6]; at 11.0 µM 26% | [6]; at 33.0 µM 46% | [7]; at 1.2 µM -10% | [7]; at 3.7 µM 2% | [7]; at 11.0 µM 6% | [7]; at 33.0 µM 28% | [8]; at 1.2 µM 8% | [8]; at 3.7 µM 8% | [8]; at 11.0 µM 13% | [8]; at 33.0 µM 13% | [8]; at 100.0 µM 33% | [9]; at 1.2 µM 7% | [9]; at 3.7 µM -15% | [9]; at 11.0 µM 1% | [9]; at 33.0 µM 42% | [10]; at 1.2 µM -7% | [10]; at 3.7 µM -5% | [10]; [17] 33% | [10]; at 11.0 µM 11% | [10]; at 33.0 µM 36% | [10]; [18] 58% | [11]; at 1.2 µM 22% | [11]; at 3.7 µM 18% | [11]; [17] -1% | [11]; at 11.0 µM 22% | [11]; at 33.0 µM 40% | [11]; [18] 58% | [11]; at 50.0 µM 69.1% | [11]; at 100.0 µM 69% | [12]; at 1.2 µM -6% | [12]; at 3.7 µM -10% | [12]; at 11.0 µM 9% | [12]; at 33.0 µM 30% | [13]; [17] 0% | [14]; at 1.2 µM 17% | [14]; at 3.7 µM -2% | [14]; at 11.0 µM 4% | [14]; at 33.0 µM 40% | [15]; [17] 12% | [15]; [18] 63% | [15]; at 50.0 µM 56.9% | [16]; at 1.2 µM 14% | [16]; at 3.7 µM -8% | [16]; [17] 26% | [16]; at 11.0 µM -5% | [16]; at 33.0 µM 32% | [16]; [18] 64% | [16]; at 50.0 µM 60.4% | [1]; at 1.2 µM 5% | [1]; at 3.7 µM 5% | [1]; at 11.0 µM 23% | [1]; at 33.0 µM 52% | [2]; at 1.2 µM 26% | [2]; at 3.7 µM 24% | [2]; at 11.0 µM 41% | [2]; at 33.0 µM 68% | [3]; at 1.2 µM 23% | [3]; at 3.7 µM 23% | [3]; at 11.0 µM 39% | [3]; at 33.0 µM 65% | [4]; [17] -7% | [4]; at 50.0 µM 62.4% | [5]; at 1.2 µM 22% | [5]; at 3.7 µM 21% | [5]; at 11.0 µM 25% | [5]; at 33.0 µM 52%

CCO/C(C)=C(/C#N)C(N)=S
active: [13]; [18] 73% | [15]; at 50.0 µM 85.3% | [16]; [18] 70% | [16]; at 50.0 µM 74.7% | [4]; [18] 84%
inactive: [6]; at 1.2 µM -1% | [6]; at 3.7 µM -1% | [6]; at 11.0 µM -1% | [6]; at 33.0 µM -2% | [6]; at 100.0 µM 3% | [7]; at 1.2 µM -1% | [7]; at 3.7 µM -2% | [7]; at 11.0 µM 0% | [7]; at 33.0 µM 0% | [7]; at 100.0 µM 1% | [8]; at 1.2 µM -3% | [8]; at 3.7 µM -6% | [8]; at 11.0 µM -11% | [8]; at 33.0 µM -16% | [8]; at 100.0 µM 2% | [9]; at 1.2 µM -2% | [9]; at 3.7 µM -4% | [9]; at 11.0 µM -5% | [9]; at 33.0 µM 14% | [9]; at 100.0 µM 0% | [10]; at 1.2 µM 1% | [10]; at 3.7 µM -1% | [10]; [17] 13% | [10]; at 11.0 µM -1% | [10]; at 33.0 µM 0% | [10]; [18] 67% | [10]; at 50.0 µM 60% | [10]; at 100.0 µM 2% | [11]; at 1.2 µM -2% | [11]; at 3.7 µM 1% | [11]; [17] 3% | [11]; at 11.0 µM -1% | [11]; at 33.0 µM -1% | [11]; [18] 2% | [11]; at 50.0 µM 35.5% | [11]; at 100.0 µM 1% | [12]; at 1.2 µM -2% | [12]; at 3.7 µM -2% | [12]; at 11.0 µM 0% | [12]; at 33.0 µM 0% | [12]; at 100.0 µM 4% | [13]; [17] -9% | [13]; at 50.0 µM 40.3% | [14]; at 1.2 µM -3% | [14]; at 3.7 µM -4% | [14]; at 11.0 µM -1% | [14]; at 33.0 µM -8% | [14]; at 100.0 µM -11% | [15]; [17] 5% | [15]; [18] 21% | [16]; at 1.2 µM -4% | [16]; at 3.7 µM -3% | [16]; [17] 4% | [16]; at 11.0 µM -3% | [16]; at 33.0 µM -7% | [16]; at 100.0 µM -4% | [1]; at 1.2 µM -1% | [1]; at 3.7 µM -2% | [1]; at 11.0 µM 0% | [1]; at 33.0 µM 1% | [1]; at 100.0 µM 1% | [2]; at 1.2 µM -2% | [2]; at 3.7 µM -3% | [2]; at 11.0 µM -1% | [2]; at 33.0 µM -3% | [2]; at 100.0 µM 0% | [3]; at 1.2 µM -1% | [3]; at 3.7 µM 3% | [3]; at 11.0 µM 1% | [3]; at 33.0 µM 3% | [3]; at 100.0 µM 6% | [4]; [17] 3% | [4]; at 50.0 µM 42.9% | [5]; at 1.2 µM 0% | [5]; at 3.7 µM -1% | [5]; at 11.0 µM 7% | [5]; at 33.0 µM -1% | [5]; at 100.0 µM 4%
